These results are taken from ChEMBL document CHEMBL4513141, “CO-ADD screening of NIH (USA) - Clinical Collection” (2021).

Potency and affinity values are given separately.

One assay relates to Staphylococcus aureus. Particulars: Concentration 20 uM; ASSAY_TEST Inhibition of Bacterial Growth; detection method Absorption (OD600); MEDIA CAMHB; plate type 384well; NBS; CORNING #3640; time 18 hr.
For a further assay, the system named is Escherichia coli. Particulars: Concentration 20 uM; ASSAY_TEST Inhibition of Bacterial Growth; detection method Absorption (OD600); MEDIA CAMHB; plate type 384well; NBS; CORNING #3640; time 18 hr.

Take `COC(=O)C1=C(C)NC(C)=C(C(=O)O[C@@H]2CCCN(Cc3ccccc3)C2)[C@@H]1c1cccc([N+](=O)[O-])c1.Cl`: the Inhibition in the assay on Staphylococcus aureus was 8.73%; in the assay with Escherichia coli, -0.62%.

`CCC[C@@H]1C[C@@H](C(=O)N[C@@H]([C@H]2O[C@H](SC)[C@H](O)[C@@H](O)[C@H]2O)[C@@H](C)O)N(C)C1.Cl.O` [LINCOMYCIN HYDROCHLORIDE]: the Inhibition with Staphylococcus aureus amounted to 20.41%; in the assay on Escherichia coli, 6.86%.

Take `CC[C@H](C)C(=O)O[C@H]1CCC=C2C=C[C@H](C)[C@H](CC[C@@H]3C[C@@H](O)CC(=O)O3)[C@H]21` [MEVASTATIN]: the figures for the Inhibition in the assay with Staphylococcus aureus and in the assay on Escherichia coli were -0.69% and 8.43%, respectively.

As to `CC(=O)OCC(=O)NCCCOc1cccc(CN2CCCCC2)c1.Cl` [ROXATIDINE ACETATE HYDROCHLORIDE], the Inhibition was 9.98% in the assay with Staphylococcus aureus and 5.49% in the assay on Escherichia coli.

In the case of `CCC(CO)NCCNC(CC)CO` (configuration not stated), the Inhibition came to 8.81% in the assay on Staphylococcus aureus and 2.87% in the assay with Escherichia coli.

Regarding `CC(c1cc2ccccc2s1)N(O)C(N)=O` (configuration not stated) [ZILEUTON], the values for the Inhibition with Staphylococcus aureus and in the assay with Escherichia coli were -21.42% and 6.17%, respectively.

Turning to `CN(C)CCCSc1ccccc1NC(=O)/C=C/c1ccccc1.Cl.O`, the Inhibition in the assay with Staphylococcus aureus turned out to be 14.82%; in the assay on Escherichia coli, 3.24%.

Take `C[C@]12CCC(=O)C=C1CC[C@@H]1[C@@H]2[C@@H](O)C[C@@]2(C)[C@H]1CC[C@]2(O)C(=O)COC(=O)CCC(=O)O` [HYDROCORTISONE HEMISUCCINATE ANHYDROUS]: the Inhibition in the assay on Staphylococcus aureus is given as -27.4%; in the assay on Escherichia coli, 4.71%.

In the case of `O=C1C(c2c(O)[nH]c3ccccc23)=Nc2ccccc21`, the Inhibition with Staphylococcus aureus is reported as 2.27%; in the assay with Escherichia coli, -3.28%.

Turning to `O=[N+]([O-])c1cccc2cn[nH]c12` [7-NITROINDAZOLE], the Inhibition with Staphylococcus aureus came out at 16.98%; in the assay with Escherichia coli, 6.38%.

In the case of `O=C(CCCN1CC=C(n2c(=O)[nH]c3ccccc32)CC1)c1ccc(F)cc1` [DROPERIDOL], the results for the Inhibition with Staphylococcus aureus and in the assay on Escherichia coli were 14.29% and -7.37%, respectively.

Take `O=C(O)c1cc(/N=N/c2ccc(S(=O)(=O)Nc3ccccn3)cc2)ccc1O` [SULFASALAZINE]: the Inhibition in the assay with Staphylococcus aureus is on record as -13.67%; with Escherichia coli, 7.84%.

For `COc1ccc(CC2c3cc(OC)c(OC)cc3CC[N+]2(C)CCC(=O)OCCCCCOC(=O)CC[N+]2(C)CCc3cc(OC)c(OC)cc3C2Cc2ccc(OC)c(OC)c2)cc1OC.O=S(=O)(O)c1ccccc1` (configuration not stated), the Inhibition worked out at 4.52% in the assay on Staphylococcus aureus and 6.82% in the assay on Escherichia coli.

For `Oc1ncc(F)cn1`, the Inhibition amounted to 12.62% in the assay with Staphylococcus aureus and 10.23% in the assay on Escherichia coli.

Consider `CCN(CC)CCOC(=O)C1(C2CCCCC2)CCCCC1.Cl` [DICYCLOMINE HYDROCHLORIDE], for which the Inhibition in the assay on Staphylococcus aureus is given as 8.61%; in the assay with Escherichia coli it was 0.37%.

On to `O=c1c(-c2ccccc2)c1-c1ccccc1` [DIPHENCYPRONE], for which the Inhibition with Staphylococcus aureus is -9.91%; in the assay with Escherichia coli, 6.71%.

`CC(C)(C)NCC(O)COc1cccc2c1CC(O)C(O)C2` (configuration not stated) [NADOLOL]: the Inhibition with Staphylococcus aureus worked out at 16.27%; in the assay on Escherichia coli it was 3.67%.

Regarding `COc1cc(OC)c(C(=O)CCCN2CCCC2)c(OC)c1.Cl`, the Inhibition in the assay with Staphylococcus aureus is 14.97%; in the assay with Escherichia coli, 2.85%.

Turning to `Nc1nc(N)nc(-c2cc(Cl)ccc2Cl)n1.O=C(O)/C=C\C(=O)O` [IRSOGLADINE MALEATE], the results for the Inhibition in the assay with Staphylococcus aureus and in the assay on Escherichia coli were 8.27% and 0.86%, respectively.

Turning to `Nc1ccn([C@@H]2O[C@H](CO)[C@@H](O)[C@@H]2O)c(=O)n1` [CYTARABINE], the Inhibition in the assay with Staphylococcus aureus was 17.83%; in the assay on Escherichia coli it was -2.15%.

Regarding `COc1ccc(CN2CCN(C(c3ccc(F)cc3)c3ccc(F)cc3)CC2)c(OC)c1OC.Cl.Cl`, the values for the Inhibition with Staphylococcus aureus and in the assay with Escherichia coli were 8.66% and -0.33%, respectively.

For the molecule `CN1CCN(C2=Nc3cc(F)ccc3Cc3ccccc32)CC1` [FLUPERLAPINE], the Inhibition in the assay on Staphylococcus aureus is reported as 14.37%; in the assay with Escherichia coli, 3.9%.

For `CCC(=O)OCC(=O)[C@@]1(OC(=O)CC)[C@@H](C)C[C@H]2[C@@H]3CCC4=CC(=O)C=C[C@]4(C)[C@@]3(Cl)[C@@H](O)C[C@@]21C` [BECLOMETHASONE DIPROPIONATE], the Inhibition with Staphylococcus aureus was 4.92%; in the assay with Escherichia coli it was -8.75%.

As to `COc1cc2c(cc1OC)C(=O)C(CC1CCN(Cc3ccccc3)CC1)C2.Cl` (configuration not stated) [DONEPEZIL HYDROCHLORIDE], the Inhibition in the assay on Staphylococcus aureus was 12.57%; in the assay with Escherichia coli, -6.95%.

Regarding `Cl.Nc1nc2ccc(OC(F)(F)F)cc2s1`, the Inhibition was 13.98% in the assay with Staphylococcus aureus and 2.43% with Escherichia coli.

As to `COc1cc([C@@H]2c3cc4c(cc3[C@@H](O[C@@H]3O[C@@H]5CO[C@@H](C)O[C@H]5[C@H](O)[C@H]3O)[C@H]3COC(=O)[C@H]23)OCO4)cc(OC)c1O` [ETOPOSIDE], the Inhibition in the assay with Staphylococcus aureus is recorded as 14.84%; with Escherichia coli it was -0.07%.
